Measurements: ChEMBL document CHEMBL1961873, “Compounds: GSK PKIS; Assays: Nanosyn kinase panel” (2012)

How the values were obtained:
[1] = biological target: Protein kinase C gamma type (Homo sapiens) (UniProt P05129); conditions: at 1 µM;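 also: each value is an averaged percent inhibition of the enzyme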
[2] = biological target: T1, Protein kinase C iota type (Homo sapiens) (UniProt P41743); conditions: at 0.1 µM
T1 sequence (whole entry): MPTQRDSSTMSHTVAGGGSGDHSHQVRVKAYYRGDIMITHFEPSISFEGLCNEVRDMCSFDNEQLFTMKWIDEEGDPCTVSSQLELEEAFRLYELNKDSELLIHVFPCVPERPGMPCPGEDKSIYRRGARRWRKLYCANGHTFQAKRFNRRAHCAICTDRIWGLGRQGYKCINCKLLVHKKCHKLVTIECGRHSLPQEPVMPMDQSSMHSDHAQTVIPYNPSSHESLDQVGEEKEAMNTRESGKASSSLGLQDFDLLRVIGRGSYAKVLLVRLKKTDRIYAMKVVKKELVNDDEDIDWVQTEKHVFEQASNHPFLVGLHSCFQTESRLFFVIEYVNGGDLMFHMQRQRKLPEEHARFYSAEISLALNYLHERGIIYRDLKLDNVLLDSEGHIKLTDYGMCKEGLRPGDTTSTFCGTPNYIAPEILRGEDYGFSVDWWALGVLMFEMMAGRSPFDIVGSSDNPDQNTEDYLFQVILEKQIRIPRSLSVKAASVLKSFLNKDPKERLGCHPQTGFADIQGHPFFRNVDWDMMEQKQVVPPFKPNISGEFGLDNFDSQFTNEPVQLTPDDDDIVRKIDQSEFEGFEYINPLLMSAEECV

[3] = biological target: T1, Protein kinase C iota type (Homo sapiens); conditions: at 1 µM
[4] = biological target: Protein kinase C theta type (Homo sapiens) (UniProt Q04759); conditions: at 0.1 µM
[5] = biological target: Protein kinase C theta type (Homo sapiens) (UniProt Q04759); conditions: at 1 µM
[6] = biological target: Protein kinase C beta type (Homo sapiens) (UniProt P05771); conditions: at 0.1 µM
[7] = biological target: Protein kinase C beta type (Homo sapiens) (UniProt P05771); conditions: at 1 µM
[8] = biological target: T2, Serine/threonine-protein kinase D1 (Homo sapiens) (UniProt Q15139); conditions: at 0.1 µM
T2 sequence (whole entry): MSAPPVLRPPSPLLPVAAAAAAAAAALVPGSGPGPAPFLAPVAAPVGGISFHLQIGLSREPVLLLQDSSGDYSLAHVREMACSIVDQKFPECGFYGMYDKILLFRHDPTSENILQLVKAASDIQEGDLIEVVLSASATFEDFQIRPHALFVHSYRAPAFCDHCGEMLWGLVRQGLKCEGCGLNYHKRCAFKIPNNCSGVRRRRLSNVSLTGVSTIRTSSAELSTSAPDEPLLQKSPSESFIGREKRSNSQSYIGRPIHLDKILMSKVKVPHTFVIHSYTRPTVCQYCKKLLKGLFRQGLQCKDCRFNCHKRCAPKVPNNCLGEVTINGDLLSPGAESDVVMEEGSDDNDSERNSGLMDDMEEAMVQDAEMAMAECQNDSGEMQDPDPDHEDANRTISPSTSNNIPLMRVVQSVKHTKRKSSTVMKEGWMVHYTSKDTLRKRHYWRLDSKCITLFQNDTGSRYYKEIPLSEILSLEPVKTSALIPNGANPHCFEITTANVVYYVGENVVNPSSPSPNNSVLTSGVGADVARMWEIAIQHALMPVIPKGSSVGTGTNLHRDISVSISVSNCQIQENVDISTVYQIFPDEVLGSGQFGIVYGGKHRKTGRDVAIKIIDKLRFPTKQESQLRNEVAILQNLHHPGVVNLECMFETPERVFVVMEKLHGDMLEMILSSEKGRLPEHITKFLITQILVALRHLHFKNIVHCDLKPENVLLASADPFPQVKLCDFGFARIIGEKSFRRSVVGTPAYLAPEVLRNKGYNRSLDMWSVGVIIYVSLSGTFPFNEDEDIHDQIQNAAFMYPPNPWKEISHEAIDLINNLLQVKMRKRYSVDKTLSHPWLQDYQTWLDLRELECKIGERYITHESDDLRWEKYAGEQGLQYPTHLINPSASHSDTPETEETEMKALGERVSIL

[9] = biological target: T2, Serine/threonine-protein kinase D1 (Homo sapiens); conditions: at 1 µM
[10] = biological target: T3, Serine/threonine-protein kinase D2 (Homo sapiens) (UniProt Q9BZL6); conditions: at 0.1 µM
T3 sequence (whole entry): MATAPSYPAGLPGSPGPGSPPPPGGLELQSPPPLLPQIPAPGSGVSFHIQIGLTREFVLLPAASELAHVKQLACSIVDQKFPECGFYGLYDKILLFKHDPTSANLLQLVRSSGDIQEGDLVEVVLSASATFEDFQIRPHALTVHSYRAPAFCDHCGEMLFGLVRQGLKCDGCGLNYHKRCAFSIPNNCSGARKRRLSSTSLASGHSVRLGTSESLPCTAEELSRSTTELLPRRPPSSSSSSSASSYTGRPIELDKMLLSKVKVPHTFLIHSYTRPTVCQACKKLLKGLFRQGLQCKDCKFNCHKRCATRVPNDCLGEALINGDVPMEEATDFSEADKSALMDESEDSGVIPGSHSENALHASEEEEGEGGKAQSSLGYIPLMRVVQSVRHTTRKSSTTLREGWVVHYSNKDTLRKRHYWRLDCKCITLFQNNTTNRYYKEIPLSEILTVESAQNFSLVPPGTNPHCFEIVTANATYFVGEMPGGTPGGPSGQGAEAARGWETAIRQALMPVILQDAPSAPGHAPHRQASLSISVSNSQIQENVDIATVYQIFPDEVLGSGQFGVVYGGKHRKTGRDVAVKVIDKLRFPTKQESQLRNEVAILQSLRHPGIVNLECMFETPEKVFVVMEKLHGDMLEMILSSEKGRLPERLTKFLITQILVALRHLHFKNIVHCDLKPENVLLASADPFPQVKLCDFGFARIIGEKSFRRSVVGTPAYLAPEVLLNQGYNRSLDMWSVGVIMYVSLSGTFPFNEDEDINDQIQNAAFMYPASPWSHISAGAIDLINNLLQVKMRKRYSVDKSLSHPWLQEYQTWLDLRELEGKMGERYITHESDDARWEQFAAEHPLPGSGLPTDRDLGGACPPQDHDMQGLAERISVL

[11] = biological target: T3, Serine/threonine-protein kinase D2 (Homo sapiens); conditions: at 1 µM
[12] = biological target: T4, Serine/threonine-protein kinase D3 (Homo sapiens) (UniProt O94806); conditions: at 0.1 µM
T4 sequence (whole entry): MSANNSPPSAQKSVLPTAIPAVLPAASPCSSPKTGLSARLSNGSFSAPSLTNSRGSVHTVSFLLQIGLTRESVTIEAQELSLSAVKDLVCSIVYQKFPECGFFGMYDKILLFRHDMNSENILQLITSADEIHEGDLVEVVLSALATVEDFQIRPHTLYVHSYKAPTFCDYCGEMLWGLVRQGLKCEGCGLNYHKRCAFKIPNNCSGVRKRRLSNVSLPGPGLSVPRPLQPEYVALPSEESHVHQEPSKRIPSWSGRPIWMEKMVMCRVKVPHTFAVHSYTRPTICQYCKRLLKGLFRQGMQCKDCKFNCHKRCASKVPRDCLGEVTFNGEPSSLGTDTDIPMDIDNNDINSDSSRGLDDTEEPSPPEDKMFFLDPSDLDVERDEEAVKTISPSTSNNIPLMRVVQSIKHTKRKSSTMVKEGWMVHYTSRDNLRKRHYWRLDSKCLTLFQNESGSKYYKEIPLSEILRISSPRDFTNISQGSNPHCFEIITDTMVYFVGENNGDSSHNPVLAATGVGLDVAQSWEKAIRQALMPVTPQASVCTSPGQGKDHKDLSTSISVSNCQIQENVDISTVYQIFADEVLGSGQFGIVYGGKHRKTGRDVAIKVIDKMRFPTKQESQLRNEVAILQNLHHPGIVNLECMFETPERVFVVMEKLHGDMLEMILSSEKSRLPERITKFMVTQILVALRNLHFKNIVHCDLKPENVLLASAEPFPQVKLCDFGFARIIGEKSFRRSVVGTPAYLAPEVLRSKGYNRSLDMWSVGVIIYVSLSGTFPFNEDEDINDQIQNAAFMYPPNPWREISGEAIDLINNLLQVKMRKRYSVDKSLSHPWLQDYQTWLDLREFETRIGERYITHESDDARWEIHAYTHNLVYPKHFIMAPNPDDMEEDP

[13] = biological target: T4, Serine/threonine-protein kinase D3 (Homo sapiens); conditions: at 1 µM
[14] = biological target: T5, cGMP-dependent protein kinase 1 (Homo sapiens) (UniProt Q13976); conditions: at 0.1 µM
T5 sequence (whole entry): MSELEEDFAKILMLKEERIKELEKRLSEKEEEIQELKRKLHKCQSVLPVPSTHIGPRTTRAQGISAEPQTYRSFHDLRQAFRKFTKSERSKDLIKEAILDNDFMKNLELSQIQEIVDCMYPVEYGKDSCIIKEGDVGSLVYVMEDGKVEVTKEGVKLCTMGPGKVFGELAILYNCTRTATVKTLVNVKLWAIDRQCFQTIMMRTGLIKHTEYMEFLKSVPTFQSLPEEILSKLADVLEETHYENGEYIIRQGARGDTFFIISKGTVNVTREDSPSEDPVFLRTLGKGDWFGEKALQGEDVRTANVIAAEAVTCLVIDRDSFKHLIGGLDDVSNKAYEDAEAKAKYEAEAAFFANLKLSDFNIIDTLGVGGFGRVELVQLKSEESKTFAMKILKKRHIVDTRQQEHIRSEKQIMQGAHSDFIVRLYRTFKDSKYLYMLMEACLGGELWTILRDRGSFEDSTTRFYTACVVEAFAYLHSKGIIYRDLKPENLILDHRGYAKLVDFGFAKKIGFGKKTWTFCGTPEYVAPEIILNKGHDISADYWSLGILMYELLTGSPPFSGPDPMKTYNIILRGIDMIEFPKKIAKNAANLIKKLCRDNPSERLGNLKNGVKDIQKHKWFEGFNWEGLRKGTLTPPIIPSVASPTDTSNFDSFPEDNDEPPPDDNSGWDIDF

[15] = biological target: T5, cGMP-dependent protein kinase 1 (Homo sapiens); conditions: at 1 µM
[16] = biological target: T6, cGMP-dependent protein kinase 2 (Homo sapiens) (UniProt Q13237); conditions: at 0.1 µM
T6 sequence (whole entry): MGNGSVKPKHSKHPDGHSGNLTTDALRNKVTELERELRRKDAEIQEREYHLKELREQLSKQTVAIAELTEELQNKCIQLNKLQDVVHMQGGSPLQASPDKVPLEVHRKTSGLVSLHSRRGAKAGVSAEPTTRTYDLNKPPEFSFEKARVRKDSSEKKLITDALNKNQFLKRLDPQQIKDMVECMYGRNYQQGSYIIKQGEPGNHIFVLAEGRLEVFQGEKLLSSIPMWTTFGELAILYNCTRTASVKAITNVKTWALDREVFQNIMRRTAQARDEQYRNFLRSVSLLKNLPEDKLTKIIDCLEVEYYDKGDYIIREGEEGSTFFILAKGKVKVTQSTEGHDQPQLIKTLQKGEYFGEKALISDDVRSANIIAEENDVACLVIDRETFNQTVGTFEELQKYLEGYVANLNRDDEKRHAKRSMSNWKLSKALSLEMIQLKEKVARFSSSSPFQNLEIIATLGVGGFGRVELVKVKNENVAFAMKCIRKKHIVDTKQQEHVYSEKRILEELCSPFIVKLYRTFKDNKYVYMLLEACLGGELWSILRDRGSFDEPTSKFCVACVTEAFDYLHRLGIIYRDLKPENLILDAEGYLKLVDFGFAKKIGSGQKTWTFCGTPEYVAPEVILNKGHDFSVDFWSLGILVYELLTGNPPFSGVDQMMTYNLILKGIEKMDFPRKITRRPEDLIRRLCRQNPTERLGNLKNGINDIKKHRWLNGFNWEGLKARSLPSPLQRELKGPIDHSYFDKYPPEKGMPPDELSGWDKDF

[17] = biological target: T6, cGMP-dependent protein kinase 2 (Homo sapiens); conditions: at 1 µM
[18] = biological target: T7, cAMP-dependent protein kinase catalytic subunit PRKX (Homo sapiens) (UniProt P51817); conditions: at 0.1 µM
T7 sequence (whole entry): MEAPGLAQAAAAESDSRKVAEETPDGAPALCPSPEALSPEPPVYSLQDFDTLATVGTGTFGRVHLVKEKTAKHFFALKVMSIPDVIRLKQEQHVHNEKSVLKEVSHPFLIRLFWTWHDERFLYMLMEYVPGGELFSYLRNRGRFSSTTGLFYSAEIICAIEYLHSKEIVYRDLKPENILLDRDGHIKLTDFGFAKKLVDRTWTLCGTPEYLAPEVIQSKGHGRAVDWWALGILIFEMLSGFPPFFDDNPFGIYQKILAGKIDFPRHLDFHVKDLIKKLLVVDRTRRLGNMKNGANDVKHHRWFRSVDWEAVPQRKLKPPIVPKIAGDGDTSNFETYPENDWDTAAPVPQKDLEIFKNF

[19] = biological target: T7, cAMP-dependent protein kinase catalytic subunit PRKX (Homo sapiens); conditions: at 1 µM
[20] = biological target: Rho-associated protein kinase 1 (Homo sapiens) (UniProt Q13464); conditions: at 0.1 µM;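 also: values are mean percent inhibition of ROCK1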
Chain of Rho-associated protein kinase 1 (Homo sapiens) (Q13464 2-1354 limits assumed): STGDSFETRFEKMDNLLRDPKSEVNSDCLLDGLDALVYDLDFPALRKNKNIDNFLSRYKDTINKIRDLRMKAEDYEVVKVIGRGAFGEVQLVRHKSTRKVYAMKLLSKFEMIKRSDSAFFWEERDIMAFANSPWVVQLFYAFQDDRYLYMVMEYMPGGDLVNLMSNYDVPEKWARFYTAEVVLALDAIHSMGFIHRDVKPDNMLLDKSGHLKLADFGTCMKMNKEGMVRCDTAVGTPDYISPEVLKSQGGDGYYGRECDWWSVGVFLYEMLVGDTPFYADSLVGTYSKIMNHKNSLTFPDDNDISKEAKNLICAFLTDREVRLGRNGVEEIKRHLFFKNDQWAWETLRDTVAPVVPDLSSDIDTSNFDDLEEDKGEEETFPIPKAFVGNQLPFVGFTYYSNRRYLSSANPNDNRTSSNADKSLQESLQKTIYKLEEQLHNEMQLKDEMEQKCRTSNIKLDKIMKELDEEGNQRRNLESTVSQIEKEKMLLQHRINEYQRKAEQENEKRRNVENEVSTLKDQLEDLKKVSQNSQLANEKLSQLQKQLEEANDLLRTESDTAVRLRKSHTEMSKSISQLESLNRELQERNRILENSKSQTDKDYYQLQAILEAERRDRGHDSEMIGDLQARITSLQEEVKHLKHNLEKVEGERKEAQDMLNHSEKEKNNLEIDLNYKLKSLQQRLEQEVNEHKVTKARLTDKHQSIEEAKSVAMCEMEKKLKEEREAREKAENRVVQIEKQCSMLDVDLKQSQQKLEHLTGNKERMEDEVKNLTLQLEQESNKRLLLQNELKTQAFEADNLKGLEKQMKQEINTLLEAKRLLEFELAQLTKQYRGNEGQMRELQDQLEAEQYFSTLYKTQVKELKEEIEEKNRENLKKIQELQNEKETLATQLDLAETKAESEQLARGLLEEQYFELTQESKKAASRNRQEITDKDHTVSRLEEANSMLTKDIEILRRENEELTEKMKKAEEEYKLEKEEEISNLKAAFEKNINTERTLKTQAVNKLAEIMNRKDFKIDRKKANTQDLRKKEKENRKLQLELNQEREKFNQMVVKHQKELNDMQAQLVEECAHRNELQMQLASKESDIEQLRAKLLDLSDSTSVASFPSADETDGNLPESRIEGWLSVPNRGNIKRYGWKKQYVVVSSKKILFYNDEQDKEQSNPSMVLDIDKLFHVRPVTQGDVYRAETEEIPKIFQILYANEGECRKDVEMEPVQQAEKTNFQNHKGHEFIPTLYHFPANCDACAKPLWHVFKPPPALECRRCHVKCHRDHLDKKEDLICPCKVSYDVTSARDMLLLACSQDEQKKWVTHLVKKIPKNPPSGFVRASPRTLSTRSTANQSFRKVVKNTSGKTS

Chain of Protein kinase C beta type (Homo sapiens) (P05771 2-671 limits assumed): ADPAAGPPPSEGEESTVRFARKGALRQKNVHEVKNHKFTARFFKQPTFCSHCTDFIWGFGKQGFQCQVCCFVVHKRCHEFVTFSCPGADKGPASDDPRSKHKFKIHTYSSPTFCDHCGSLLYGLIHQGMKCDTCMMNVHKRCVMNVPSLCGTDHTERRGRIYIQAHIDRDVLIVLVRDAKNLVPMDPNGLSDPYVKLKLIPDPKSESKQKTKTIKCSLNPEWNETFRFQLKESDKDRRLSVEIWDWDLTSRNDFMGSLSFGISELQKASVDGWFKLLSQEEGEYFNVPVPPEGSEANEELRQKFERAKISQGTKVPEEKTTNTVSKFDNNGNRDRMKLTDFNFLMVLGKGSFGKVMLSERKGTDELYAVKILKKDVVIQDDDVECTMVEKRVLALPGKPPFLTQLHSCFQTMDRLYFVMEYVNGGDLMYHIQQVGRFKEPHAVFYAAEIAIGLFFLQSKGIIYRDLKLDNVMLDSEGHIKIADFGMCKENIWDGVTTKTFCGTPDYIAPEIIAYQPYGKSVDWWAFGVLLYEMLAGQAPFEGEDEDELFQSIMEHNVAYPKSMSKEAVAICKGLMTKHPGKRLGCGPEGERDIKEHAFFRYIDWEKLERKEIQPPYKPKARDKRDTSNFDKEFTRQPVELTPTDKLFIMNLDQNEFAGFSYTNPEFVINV
Chain of Protein kinase C theta type (Homo sapiens) (Q04759 whole entry, looked up): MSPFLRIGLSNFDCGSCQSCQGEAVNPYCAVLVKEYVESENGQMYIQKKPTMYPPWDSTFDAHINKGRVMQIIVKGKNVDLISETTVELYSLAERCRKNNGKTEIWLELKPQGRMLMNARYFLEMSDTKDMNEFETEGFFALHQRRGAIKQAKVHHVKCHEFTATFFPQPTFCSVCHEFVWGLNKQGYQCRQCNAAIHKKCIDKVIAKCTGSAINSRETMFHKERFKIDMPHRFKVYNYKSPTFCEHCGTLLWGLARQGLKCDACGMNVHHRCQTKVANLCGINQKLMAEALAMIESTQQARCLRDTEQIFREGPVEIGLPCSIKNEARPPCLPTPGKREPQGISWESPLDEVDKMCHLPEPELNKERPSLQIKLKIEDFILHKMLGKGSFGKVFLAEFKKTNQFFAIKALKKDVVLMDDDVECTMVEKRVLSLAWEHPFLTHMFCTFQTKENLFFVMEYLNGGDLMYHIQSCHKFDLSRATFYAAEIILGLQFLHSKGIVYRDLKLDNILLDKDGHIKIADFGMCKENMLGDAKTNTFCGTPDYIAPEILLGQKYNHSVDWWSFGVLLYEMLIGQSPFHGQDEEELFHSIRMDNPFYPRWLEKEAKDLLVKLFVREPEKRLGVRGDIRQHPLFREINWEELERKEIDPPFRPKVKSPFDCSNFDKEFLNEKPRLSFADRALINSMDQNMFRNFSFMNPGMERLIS

With `COc1ccc(-c2ccncc2)cc1C(N)=O` the inhibition [1] was 1.71%, the inhibition [2] was 0.36% and the inhibition [3] was 1.27%. For the same compound, the inhibition [4] was 2.73%, the inhibition [5] was 4.84% and the inhibition [6] was 0.88%. For the same compound, the inhibition [7] was 2.35%, the inhibition [8] was 5.51% and the inhibition [9] was 15.2%. For the same compound, the inhibition [10] was 4.91%, the inhibition [11] was 5.71% and the inhibition [12] was 5.67%. It also gave an inhibition [13] of 11.1%, an inhibition [14] of 4.34% and an inhibition [15] of 13.7%. It also gave an inhibition [16] of 2.97%, an inhibition [17] of 17% and an inhibition [18] of 2.9%. The inhibition [19] was 3.27% and the inhibition [20] was 2.65%.
Work on `Nc1ncnc2occ(-c3ccc(NC(=O)Nc4cccc(C(F)(F)F)c4)cc3)c12` yielded an inhibition [1] of 2.18%, an inhibition [2] of 3.47% and an inhibition [3] of 3.34%. It also gave an inhibition [4] of 2.55%, an inhibition [5] of 2.66% and an inhibition [6] of 1.71%. For the same compound, the inhibition [7] was 2.2%, the inhibition [8] was 5.29% and the inhibition [9] was 7.85%. For the same compound, the inhibition [10] was 5.02%, the inhibition [11] was 4.09% and the inhibition [12] was 5.37%. For the same compound, the inhibition [13] was 5.91%, the inhibition [14] was 3.04% and the inhibition [15] was 1.94%. The inhibition [16] was 2.46%, the inhibition [17] was 3.85% and the inhibition [18] was 1.94%. For the same compound, the inhibition [19] was 3.42% and the inhibition [20] was 4.04%.
